aSyn 5UTR act: Activators via SNCA 5'UTR binding, MLPCN. 300,000 tested, 7.1% active. activity score, % (tested at 7.5 µM), hits read low. AID 1814. alpha-synuclein 5'UTR reporter, activators screen; in the data active = activity score below about -60%
An asterisk follows results filed as active. Not all results are given here.

SMILES | aSyn 5UTR act
CCCNC(=O)c1ccc2c(=O)c(O)c(-c3ccsc3)[nH]c2c1 | 87
CCCc1ccc2oc(C(=O)N(Cc3nccn3C)C(C)C)c(C)c2c1 | -73*
Cc1cccc(-n2ncc3c(NCc4cccnc4)ncnc32)c1 | -142*
CCn1c(=O)oc2cc(NC(=O)CCl)ccc21 | -104*
O=C(COc1ccccc1)NCCSCc1ccccc1Cl | -64*
COc1ccc(C2Nc3ccccc3C(=O)N2c2ccc(C)cc2)cc1COc1ccccn1 (stereo not given) | -97*
O=C(N/N=C/c1cccc(F)c1)c1ccc(Cl)cc1 | -150*
O=C(Nc1ccc(Cl)c(Cl)c1)OCc1cncs1 | -97*
N/C(=N\OC(=O)c1ccc2c(c1)OCO2)c1ccc(Cl)cc1 | -165*
Cc1ccc(-n2ncc(Cl)c2C(=O)NCc2ccccc2)cc1 | -83*
Cc1ccc(C(=O)N/N=c2\sc3ccccc3n2C)cc1 | -62*
O=C(CN1C(=O)S/C(=C\c2ccc(O)cc2)C1=O)c1ccccc1 | -157*
O=C(/C=C/c1ccccc1)Nc1cccc(C(=O)O)c1 | 95
O=C(CCSc1ccccc1)Nc1nc2c(s1)CCCC2 | -86*
CS(=O)(=O)N1N=C(c2ccc(Br)cc2)CC1c1ccc2c(c1)OCO2 (stereo not given) | -322*
CC(=O)Nc1sc(C)c(C)c1C(=O)OCCOc1ccccc1 | -130*
N#C/C(=N\Nc1cccc(C(F)(F)F)c1)C(=O)c1ccsc1 | -109*
Cc1cc2cc(OCc3ccccc3)ccc2n1C | -183*
Cc1ccc(NC(=O)ON=C2CCCC2)cc1 | -205*
c1ccc2nc3c(nc2c1)OCC1CCCCN31 (stereo not given) | -91*
CC(C)CC(=O)Nc1ccc(-c2nnn(CC(=O)NCc3ccco3)n2)cc1 | -102*
COc1ccc(O)c(-c2cc(-c3cccs3)[nH]n2)c1 | -125*
O=C1C(C=NCc2ccccn2)=C(O)c2ccccc21 | -106*
Nc1c(N=Nc2cccc(Cl)c2)c(=O)[nH]n1-c1ccccc1 | -66*
CCCc1cc(C(=O)Nc2cccc([N+](=O)[O-])c2)cs1 | -105*
SMILES | aSyn 5UTR act
COc1ccc2c(c1)[nH]c1c(=O)n(/N=C/C3C(C)C=C(C)CC3C)c(=O)[nH]c12 (stereo not given) | 58
CCCCN=C(C)c1c(O)c2ccccc2oc1=O | -159*
O=C(NCc1ccccc1F)c1ccc2c(c1)OCCO2 | -80*
COc1ccc(N=Nc2ccc(N)nc2N)cc1 | -68*
O=C(Nc1ccc(N2CCN(C(=O)c3ccccc3F)CC2)cc1)c1cncc(Br)c1 | -74*
CCCS/C(N)=N/N=C/c1ccccc1O | -198*
[O-][n+]1ccccc1SC/C=C/c1ccccc1 | -65*
CN1CCN(c2ccc(NC(=O)c3ccc([N+](=O)[O-])o3)cc2Cl)CC1 | 61
COc1ccc(CCN2CCCC(CN(C)C(=O)c3cc(C)oc3C)C2)cc1 (stereo not given) | -149*
COc1ccccc1C(=O)CC(=O)c1ccccc1 | -114*
OCCN1CCN(CCCN2c3ccccc3Sc3ccc(C(F)(F)F)cc32)CC1 | -65*
Cc1ccoc1C(=O)Nc1ccc(CC(=O)O)cc1 | 84
CCOc1ccccc1NC(=O)c1oc2ccccc2c1NC(=O)C1CCCO1 (stereo not given) | -63*
Cc1ccc(C(=O)Nc2ccc(S(=O)(=O)NCc3ccco3)cc2)cc1 | -92*
O=C(COc1ccccc1[N+](=O)[O-])Nc1ccc(NC(=O)c2cc3ccccc3o2)cc1 | -119*
Fc1ccc2nc(N3CCCC3)sc2c1 | -200*
O=C(CCCc1c[nH]c2ccccc12)N1CCCCCC1 | -73*
Cc1cc(C)n(-c2nc3ccccc3c(=O)n2OCC(N)=O)n1 | -63*
Cc1ccccc1OCc1nc(-c2ccc(NC(=O)c3cccs3)cc2)no1 | -277*
CCCc1ccc2oc(C(=O)N3CCC[C@H]3CO)c(C)c2c1 | -200*
Nc1ccc(C(=O)OCc2nc3c(ccc4ccccc43)[nH]2)cc1 | -116*
O=C(N/N=C/c1cnc2ccccc2n1)c1cccc(F)c1 | -120*
CC1(C)CC(=O)c2sc(NC(=O)C(C)(C)C)nc2C1 | -184*
COc1ccc(-c2nc3cc(C)ccn3c2NCc2ccc3c(c2)OCO3)cc1 | -112*
CCCSc1ccc(C(=O)Nc2ccc(F)cc2F)cn1 | -87*
SMILES | aSyn 5UTR act
Cc1ccc(-c2csc(NC(=O)/C=C/c3ccco3)c2C(=O)O)cc1 | -79*
CSc1cccc(NC(=O)Nc2ccccc2)c1 | -111*
CN(C(=O)c1cc(-c2ccc3c(c2)OCO3)on1)c1ccccc1 | -167*
O=C1CC(c2ccccc2Cl)=NN(c2ncnc3ccccc23)C1=O | -74*
COC(=O)c1cccc(NC(=O)/C=C/c2ccc3c(c2)OCO3)c1 | 102
CC(=O)c1ccccc1NC(=O)c1ccc2c(c1)NC(=O)C(C)S2 (stereo not given) | -135*
Cc1cc(N/C=C/C(=O)c2ccccc2)ccc1Br | -78*
Nc1nc2ccccc2cc1-c1cccs1 | -121*
Cc1nn(-c2ccccc2)c2sc(C(=O)N3CCCCC3)cc12 | -68*
Cc1ccc(OCCn2c(=O)n(C)c3ccccc32)cc1 | -123*
COc1ccc2cc(/C=C/C(=O)c3ccco3)c(Cl)nc2c1 | -78*
CCc1ccc(N2NC(=O)/C(=C/C=C/c3ccco3)C2=O)cc1 | -78*
Cc1ccc(S(=O)(=O)Nc2cccc3cccnc23)c([N+](=O)[O-])c1 | 71
COCCCNC(=O)c1ccc2nc(Cc3ccc(OC)cc3)oc2c1 | -95*
CC(=O)n1nc(-c2ccccc2)nc1NCc1ccc(N(C)C)cc1 | -131*
O=C(NC12CC3CC(CC(C3)C1)C2)c1ccc(-c2cccc(Cl)c2)o1 | -133*
O=C(Nc1ncc(Cc2ccccc2)s1)C1COc2ccccc2O1 (stereo not given) | -190*
Cc1ccc2nc(NC(=O)Cn3cc4c(n3)CCCCC4)sc2c1 | -108*
CC1CC1C(=O)Nc1ccc(-c2ccccc2)cc1 (stereo not given) | -152*
O=C(/C=C/c1ccc2c(c1)OCO2)NCc1ccco1 | -68*
CCc1nc2oc3ccc(C)cc3c(=O)c2cc1C(=O)OC | -201*
C/C(=N/NC(=O)c1ccoc1C)c1ccc(NC(=O)c2ccncc2)cc1 | -206*
Cc1ccc(C(=O)Nc2cccc(C(F)(F)F)c2)cc1NC(=O)c1nccnc1N | 78
Cc1cc(NC(=O)CCC2CCCC2)no1 | -65*
COc1cccc(NC(=O)C(=S)NC2CCCCC2)c1 | -85*
SMILES | aSyn 5UTR act
Cc1cn(-c2cc(C(=O)Nc3ccc(C)c(NC(=O)C(=O)c4c[nH]c5ccccc45)c3)cc(C(F)(F)F)c2)cn1 | 66
C/C(O)=C(\N=Nc1cc(C)ccc1O)C(N)=O | -65*
Cc1ccc(-n2nc(-c3ccc(N)cc3)cc2N)cc1 | -132*
CCOC(=O)CSc1nc2ccccc2c(=O)n1NC(=O)c1ccccc1 | -66*
Cc1cc(Cl)cc2c(N=Nc3ccccc3C(=O)O)c(O)[nH]c12 | -68*
Cc1c(C(=O)Nc2ccccc2)sc2nc(-c3ccccc3)cn12 | -160*
O=C(Nc1ccccc1N1CCCC1)c1cc2ccccc2o1 | -252*
O=C(/C=C/c1c(F)cccc1Cl)Nc1cccnc1 | -111*
O=C(OCc1ccccc1)N1CCc2ccccc21 | -119*
C[C@@H]1[C@@H](Sc2ccccc2)CC(=O)O[C@@H]1c1ccc(-c2ccccc2)cc1 | -182*
C/C(=N\NC(=O)c1cccc(Cl)c1)C1C(=O)c2ccccc2C1=O | -120*
CC(C)(C)c1ccc(NC(=O)CC2(C(F)(F)F)OCCO2)cc1 | -112*
COC(=O)C1=C(C)NC(C)=C(C(=O)OCC(C)C)C1c1ccccc1[N+](=O)[O-] (stereo not given) | 71
Oc1c(N=NC(=S)Nc2ccccc2F)c2ccccc2n1Cc1ccccc1Cl | 87
O=C(/C=C/Nc1cccc(C(F)(F)F)c1)c1ccc(Oc2ncccn2)cc1 | -94*

Source: PubChem (Broad Institute)
